Experiment: E. coli acrAB mutant growth effects, primary screen, E. coli filamentation inducers, strain DRC39, OD650, 24 h (AID 1178);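 also: growth measured as culture turbidity by optical density at 650 nm; test concentration not given here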
Conditions: higher = more signal, called active from +8 up or from −8 down

z-score, inactive:
COC(=O)[C@]1(Cc2ccccc2CN=[N+]=[N-])N=C(c2ccc(OCCCO)cc2)O[C@@H]1c1ccccc1N=[N+]=[N-] 1.74
O=C1O[C@H](c2ccccc2)[C@H](c2ccccc2)N2[C@H]1[C@@H](C(=O)O)[C@]1(C(=O)Nc3ccc(C#CC4(O)CCCCCC4)cc31)[C@H]2c1ccccc1OCCO 0.703
COCCOC(=O)N1C(=O)[C@@]2(c3ccccc31)[C@H](C(=O)Nc1nc3ccccc3s1)[C@H]1C(=O)O[C@H](c3ccccc3)[C@H](c3ccccc3)N1[C@@H]2c1ccccc1OCCO 0.0795
[N-]=[N+]=Nc1ccccc1C[C@]1(C(N)=O)COC(c2ccc(OCCCO)cc2)=N1 0.578
CCOC(=O)C1=CCC(c2cccn2C(=O)OC(C)(C)C)N(S(=O)(=O)c2ccc(C)cc2)C1 (stereo not given) -0.484
O=C1C2C=CC(C(O)C(c3ccccc3)c3ccccc3)N(Nc3ccccc3F)C2C(=O)N1c1ccccc1 (stereo not given) -0.872
COc1cc(Cc2cc3c(c(-c4ccccc4)n2)[Si](C(C)C)(C(C)C)OC3)cc(OC)c1OC 1.13
CC1(C)OB(/C=C\CC(OC(=O)c2ccncc2)c2ccccc2)OC1(C)C (stereo not given) 0.0147
COC(=O)[C@@]1(Cc2ccc(F)cc2)[C@H]2c3cc(C(=O)N(C)C)n(Cc4ccc(C(F)(F)F)nc4)c3C[C@H]2CN1C(=O)c1ccccc1 -0.532
Cc1ccc(S[C@]2(C(=O)NC(C)C)CC(=O)N(Cc3ccccc3)[C@@H]2c2ccc(CO)cc2)cc1 1.19
